The values that follow come from PubChem BioAssay AID1445 (SRMLSC, 2008).

The whole screen tested about 220,000 compounds, of which about 910 (0.41%) were called active.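 The calls were made as follows: active = primary inhibition above the hit cutoff, then over 50% inhibition at one or more dose response concentrations (cut at about 23% in these data, passing the limit was not always enough); inconclusive = conflicting primary data, or primary hits not chosen for dose response; inactive = low primary inhibition, or under 50% at every dose.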 What follows is part of a selection rich in actives, with near analogues and random picks from the rest. Potency and affinity values are given separately.

The target in this assay is Aminopeptidase N (Plasmodium falciparum (isolate 3D7)) (UniProt O96935). The assay is described as follows: malaria alanyl aminopeptidase activity blockers – biochemical, fluorogenic H-Leu-NHMec substrate, 1536-well (AID 1445).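 Also: plate controls were DMSO full reaction for no effect and no enzyme background for full effect.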 As to conditions: recombinant M1AAP, H-Leu-NHMec fluorogenic kinetic assay; at 30 µM, hits give high values unless noted.
Sequence of Aminopeptidase N (Plasmodium falciparum (isolate 3D7)) (O96935 whole entry, looked up): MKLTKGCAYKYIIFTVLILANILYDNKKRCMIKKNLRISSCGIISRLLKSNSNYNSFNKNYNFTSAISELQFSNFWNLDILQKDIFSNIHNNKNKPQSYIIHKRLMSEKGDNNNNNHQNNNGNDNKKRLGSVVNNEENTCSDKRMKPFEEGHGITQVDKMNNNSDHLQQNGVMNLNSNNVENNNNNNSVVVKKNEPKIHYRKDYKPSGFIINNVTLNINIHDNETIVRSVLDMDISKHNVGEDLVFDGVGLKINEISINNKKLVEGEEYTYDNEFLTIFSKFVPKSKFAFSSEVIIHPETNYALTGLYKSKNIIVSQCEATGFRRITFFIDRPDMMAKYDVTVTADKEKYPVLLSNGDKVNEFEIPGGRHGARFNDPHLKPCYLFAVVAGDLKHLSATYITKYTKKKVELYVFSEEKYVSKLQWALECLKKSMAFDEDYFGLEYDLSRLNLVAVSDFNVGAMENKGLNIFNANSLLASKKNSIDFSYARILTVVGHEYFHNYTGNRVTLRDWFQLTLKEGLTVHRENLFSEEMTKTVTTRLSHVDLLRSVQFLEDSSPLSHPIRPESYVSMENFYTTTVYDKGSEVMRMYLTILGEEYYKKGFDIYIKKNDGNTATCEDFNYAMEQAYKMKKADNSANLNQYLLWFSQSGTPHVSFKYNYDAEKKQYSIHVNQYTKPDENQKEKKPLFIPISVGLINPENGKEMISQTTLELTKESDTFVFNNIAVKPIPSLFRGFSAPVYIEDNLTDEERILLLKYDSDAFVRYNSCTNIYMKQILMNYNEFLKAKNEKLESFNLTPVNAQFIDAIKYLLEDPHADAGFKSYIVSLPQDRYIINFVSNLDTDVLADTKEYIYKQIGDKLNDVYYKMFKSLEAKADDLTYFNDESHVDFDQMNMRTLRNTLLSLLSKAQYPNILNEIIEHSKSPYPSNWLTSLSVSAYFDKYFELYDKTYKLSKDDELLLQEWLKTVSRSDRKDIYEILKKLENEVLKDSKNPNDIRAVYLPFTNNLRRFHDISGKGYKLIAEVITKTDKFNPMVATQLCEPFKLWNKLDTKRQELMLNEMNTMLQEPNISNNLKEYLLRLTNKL
With `COc1cc(/C=C2\SC(=S)N(Nc3ccccc3)C2=O)ccc1O`, the inhibition – broadly, the relative decrease from the control value, in per cent – was 13.9% (inactive).
As for `O=C(Nc1ccc2ncccc2c1)c1ccccc1Cl`, the inhibition is 16.8% (inactive).
As for `CCOc1ccccc1-n1c(COc2ccccc2)nnc1SCC(N)=O`, the figure is 6.25% (inactive).
The same measure for `O=C(N/N=C/c1cc(Br)cc(Br)c1O)c1ccncc1`: 36.7% (inactive); for `CCOC(=O)C(NC(=O)C1CCCN1C(=O)OCc1ccccc1)C(=O)OCC` (centres undefined): -8.77% (inactive); for `CCC(C)(C)C1CCc2c(sc(NC(=O)c3cccs3)c2C(N)=O)C1` (centres undefined): -0.66% (inactive).
In the case of `COc1ccc(N2CCN(Cc3cc(=O)oc4cc(-c5ccccc5)c(O)cc34)CC2)cc1`, the inhibition is -0.12% (inactive).
The same measure for `C=CCn1c(CNc2ccccc2)nnc1SCC(=O)N/N=C/c1ccccc1O`: 30.8% (inactive).
As for `COc1ccc(-c2[nH]c(-c3ccc(C)cc3)nc2SCC(=O)NC2CCCC2)cc1`, the figure is 1.57% (inactive).
As to `Cc1sc2ncn(CC(=O)N3CCOCC3)c(=O)c2c1-c1ccccc1`, the inhibition was 22.3% (inactive).
On to `C=CCOc1ccc(C2c3c(oc4ccccc4c3=O)C(=O)N2CCCN2CCOCC2)cc1` (centres undefined), for which the inhibition was 24.2% (active).
As for `Cc1ccccc1OCc1nc2ccccc2c(=O)n1NC(=O)c1ccco1`, the figure is 22.7% (inactive).
As for `CC(=O)Nc1cccc(NS(=O)(=O)c2ccccc2[N+](=O)[O-])c1`, the figure is -4.08% (inactive); as for `CCSc1ncc(Cl)c(C(=O)Nc2ccccc2)n1`, 2.17% (inactive).
As to `CCc1nnc(NC(=O)CSc2nnc(CNC(=O)c3ccc(OC)c(OC)c3)o2)s1`, the inhibition is 0.34% (inactive).
As for `Cc1ccc(S(=O)(=O)N2CCN(C(=O)CC(C)(C)C)CC2)cc1`, the figure is 3.77% (inactive); as for `COc1ccc(C(=O)N/N=C/c2c(CO)cnc(C)c2O)cc1`, 14.8% (inactive).
On to `CCOC(=O)c1c(C)[nH]c(C(=O)Nc2ccc(C)c(Cl)c2)c1C`, for which the inhibition is -6.14% (inactive).
Consider `CSc1nc2ncc(-c3ccsc3)c(N)n2n1`, for which the inhibition was 7.33% (inactive).
For the molecule `COc1cccc(NC(=O)C2CCCN2C(=O)Nc2cccc(F)c2)c1` (centres undefined), the inhibition was 14.7% (inactive).
Consider `CCCC(=O)NCc1cc(-c2nn(C)c(=O)c3ccccc23)ccc1C`, for which the inhibition is -1.83% (inactive).
The same measure for `COc1ccccc1NC(=O)C1CCCN(S(=O)(=O)c2cnc[nH]2)C1` (centres undefined): 1.4% (inactive).
As for `CCN1C(=O)/C(=c2\sc3nc(=O)c(Cc4ccccc4)nn3c2=O)c2ccccc21`, the figure is 7.93% (inactive); as for `C[N+]1(CC(=O)OC2CCCCCCCCCCC2)CCCC1`, 32.9% (inactive); as for `CC1(C)CC(=O)c2sc(NS(=O)(=O)c3ccc(F)cc3)nc2C1`, 5.81% (inactive).
As for `CN(C)Cc1c(O)ccc2c(-c3ccccc3)cc(=O)oc12`, the inhibition was 7.13% (inactive).
The same measure for `CC(C)(C)NC(=O)C(c1ccncc1)N(Cc1cccs1)C(=O)c1csnn1` (centres undefined): -14% (inactive).
Consider `COCC1CCN(Cc2cn(-c3ccccc3F)nc2-c2cc(C)sc2C)CC1`, for which the inhibition is 0.56% (inactive).
For `Cc1cccn2c(=O)c3cc(C(=O)NCC4CCCO4)c(=N)n(CCN4CCOCC4)c3nc12` (centres undefined), the inhibition is 8.4% (inactive).
With `O=C(c1ccc2c(=O)n3c(nc2c1)CCCCC3)N1CCN(c2ccccc2)CC1`, the inhibition was 7.74% (inactive).
On to `O=C(c1ccccc1)N1CCC(O)(c2ccc3c(c2)OCO3)CC1`, for which the inhibition is -2.13% (inactive).
For the molecule `CCOc1c(Br)cc(C(N)=O)cc1OC`, the inhibition is 2.69% (inactive).
As to `O=c1c(Cc2ccc(Cl)cc2)c(O)ccn1Cc1ccccc1`, the inhibition was 1.46% (inactive).
As for `COc1ccc(-c2[nH]ncc2/C=C(/C#N)C(=O)NC2CCCCC2)cc1`, the figure is 7.83% (inactive); as for `COc1ccc(/C=C/C(=O)c2ccccc2)c(OC)c1`, 10.2% (inactive); as for `COc1ccccc1NC(=O)c1cc([N+](=O)[O-])ccc1NCCN1C(=O)CCC1=O`, 10.1% (inactive).
For `C=CCn1c(-c2ccccc2[N+](=O)[O-])n[nH]c1=S`, the inhibition is -1.25% (inactive).
The same measure for `COc1ccc(CNC(=S)NC(C)CCc2ccccc2)cc1` (centres undefined): -0.16% (inactive); for `O=C(CSc1nc2c(c(=O)[nH]1)CCC2)Nc1cccc(Cl)c1`: 1.88% (inactive); for `CC1=C(C#N)C(=O)NC(=O)/C1=C\c1ccc(-c2cc(C)c(C)cc2[N+](=O)[O-])o1`: 11.9% (inactive).
Turning to `CCOC(=O)c1cc(-c2csc(-c3cccc(Cl)c3)n2)on1`, the inhibition is -3.06% (inactive).
As for `CCn1cc(CNC(=O)CSc2nc(-c3ccc(OC)c(OC)c3)cc(C(F)(F)F)n2)c(C)n1`, the figure is 8.78% (inactive).
For `CCc1cccc(CC)c1NC(=S)NCCc1c(C)[nH]c2ccccc12`, the inhibition is 0.39% (inactive).
The same measure for `N#C/C(=C\c1ccc(Cl)cc1)c1nc2ccccc2o1`: 15.7% (inactive); for `C=CCn1c(COc2ccccc2)nnc1SCC(=O)O`: 0.9% (inactive).
The same measure for `CCC1=NN2C(=N)/C(=C\c3cccn3-c3c(C)cccc3C)C(=O)N=C2S1`: 13.2% (inactive).
As for `COc1ccc(/C=N/NC(=O)CC(=O)N/N=C/c2ccc(OC)cc2)cc1`, the figure is 5.03% (inactive); as for `O=C(CCCC(=O)N(CC(=O)NC1CCCCC1)Cc1ccc2c(c1)OCO2)Nc1ccccn1`, 1.7% (inactive).
Turning to `COc1ccc(NS(=O)(=O)c2cccc(C(=O)N/N=C/c3ccc(O)cc3)c2)cc1`, the inhibition was 7.62% (inactive).
The same measure for `COc1ccc(C)cc1NC(=O)c1cc2ccccc2o1`: -2.39% (inactive); for `Cc1cccc(C)c1NC(=O)C1C2C=CC(C2)C1C(=O)NCc1ccccn1` (centres undefined): 15.1% (inactive).
Turning to `Cc1cc2oc(=O)cc(CN3CCC(C)CC3)c2c(C)c1Cl`, the inhibition was 8.55% (inactive).
`CCOC(=O)CSc1ccc(S(=O)(=O)N2CCCC2)cc1[N+](=O)[O-]`: the inhibition was -0.65% (inactive).
As for `O=C(Cc1ccccc1)Nn1c(-c2ccccc2)nc2ccccc2c1=O`, the figure is 3.49% (inactive).
For the molecule `Cc1ccc(S(=O)(=O)N2CCCC2C(=O)Nn2cnnc2)cc1` (centres undefined), the inhibition is -0.66% (inactive).
As for `O=C1NCCN(Cc2cccc(Oc3ccccc3)c2)C1CC(=O)N1CCCCO1` (centres undefined), the figure is 1.7% (inactive); as for `O=C1CC(c2ccccc2)Cc2nc3nc(C(F)(F)F)nn3cc21` (centres undefined), -1.32% (inactive); as for `CCOc1cc(/C=C2\N=C(SCC)SC2=O)cc([N+](=O)[O-])c1OC(C)=O`, 60.6% (active).
As for `CCn1c(COc2cccc(C)c2C)nnc1SCC(=O)Nc1cc(C)on1`, the figure is 7.39% (inactive).
The same measure for `Cc1oc2c(CN3CCCC3)c(O)ccc2c(=O)c1-c1ccccc1`: 9.3% (inactive); for `COc1ccc(-c2csc(NC(=O)c3ccc(OCC(=O)N4CCOCC4)c(OC)c3)n2)cc1OC`: -0.86% (inactive); for `COC(=O)c1ccc(CSc2nc(C(F)(F)F)c3c(c2C#N)CCC3)o1`: 3.42% (inactive).
Take `COc1ccccc1N1CCN(C(=O)c2ccc3nc[nH]c3c2)CC1`: the inhibition is 4.75% (inactive).
Consider `CCN(CC)CC(=O)Nc1cccc2c1C(=O)c1ccccc1C2=O`, for which the inhibition is 5.73% (inactive).
As for `C/C(=N\NC(=O)c1cc2ccccc2cc1O)c1cc2ccccc2o1`, the figure is 3.43% (inactive); as for `N/C(=N\OC(=O)CCCOc1ccccc1)c1ccc([N+](=O)[O-])cc1`, 6.54% (inactive); as for `O=C(NCCCc1ccccc1)c1cc([N+](=O)[O-])ccc1Cl`, 3.08% (inactive).
As for `C=CCn1c(SCc2nc3ccccc3c(=O)[nH]2)nc2scc(C3CC3)c2c1=O`, the figure is 1.15% (inactive); as for `CSc1nc(N(CCO)CCO)c2sc3nc(-c4ccco4)c4c(c3c2n1)CCC4`, 27.5% (active).
On to `COc1ccc(CNC(=O)C2CCN(S(=O)(=O)c3cccc4cccnc34)CC2)cc1`, for which the inhibition is 11.4% (inactive).
As for `COc1cc(NC(=O)Cc2cccs2)ccc1-n1cnnn1`, the figure is 4.02% (inactive); as for `Cc1ccc(-c2c(C#N)c(N)n3c(nc4ccccc43)c2C#N)cc1`, 25.5% (active); as for `COc1ccc(C2C(C(=O)OCC(=O)Nc3ccc(C)cc3)CCC(=O)N2c2ccc(OC)cc2)cc1` (centres undefined), 23.9% (active).
With `O=[N+]([O-])c1cc(S(=O)(=O)Nc2ccccc2)ccc1NCc1cccnc1`, the inhibition was 6.72% (inactive).
For the molecule `COc1cccc(NS(=O)(=O)c2ccc(OC)c(OC)c2)c1`, the inhibition is 8.68% (inactive).
For the molecule `O=C(O)CC1S/C(=N/N=C/c2ccc(-c3ccc(Cl)cc3[N+](=O)[O-])o2)NC1=O` (centres undefined), the inhibition was 20.8% (inactive).
As for `CCN(CC)S(=O)(=O)c1ccc(NC(=O)CC(NC(C)=O)c2ccccc2)cc1` (centres undefined), the figure is -1.24% (inactive); as for `O=C1C(C2=NC(c3ccccn3)C3C(=O)N(c4ccccc4)C(=O)C23)=C(O)c2ccccc21` (centres undefined), 3.12% (inactive); as for `COc1cc2c(cc1OC)CN(C(=O)CSc1n[nH]c(N)n1)CC2`, 0.58% (inactive).
Consider `COc1cc(/C=C2\SC(N)=NC2=O)ccc1OCC(=O)Nc1ccc(C)cc1`, for which the inhibition was 10% (inactive).
The same measure for `CCC(C)NC(=O)C1CCN(S(=O)(=O)c2ccc(OC)cc2)CC1` (centres undefined): 4.22% (inactive); for `COc1ccc(N=C2S/C(=C\c3ccc(OC(C)C(=O)O)c(OC)c3)C(=O)N2CCc2c[nH]c3ccccc23)cc1` (centres undefined): 31.6% (inactive).
As for `Cc1oc2c(CN3CCCC3)c(O)ccc2c(=O)c1-c1ccc(Br)cc1`, the inhibition is 17.5% (inactive).
As for `Cc1cccc(N2C(=O)CC(N3CCC(c4nc5ccccc5[nH]4)CC3)C2=O)c1` (centres undefined), the figure is 3.73% (inactive); as for `CCOc1cc(/C=N/NC(=O)c2ccc(-c3csc(Nc4ccc(C)cc4)n3)cc2)ccc1OCC(=O)O`, 14.3% (inactive); as for `CCCCNC(=S)NNC(=O)CCn1cc(C)cn1`, 4.21% (inactive).
Consider `COc1ccc(N/C(C)=C2/C(=O)C(=O)N(CCO)C2c2ccc([N+](=O)[O-])cc2)cc1` (centres undefined), for which the inhibition was 23.9% (active).
The same measure for `O=C(OCC(=O)N1CCc2ccccc21)c1nc(Cl)ccc1Cl`: 0.15% (inactive); for `N#CCSc1nnc(Cc2cccs2)n1C1CCCCC1`: 1.61% (inactive).
On to `Cc1cccc(NC(=O)CC2SC(=O)N(c3ccccc3)C2=O)c1` (centres undefined), for which the inhibition is 0.32% (inactive).
With `CC(=O)c1cc(CN2C(=O)CCC2=O)cs1`, the inhibition was -1.15% (inactive).
As for `O=C(Cn1cnc2ccccc21)N/N=C/c1ccccc1[N+](=O)[O-]`, the figure is -4.86% (inactive); as for `N#C/C(=C/c1ccncc1)c1nc2ccccc2s1`, -2.18% (inactive); as for `Cc1ccc(NS(=O)(=O)Cc2ccccc2)nc1`, 5.38% (inactive).
